Reference: PubChem BioAssay (NCATS)
Inconclusive results are not listed. A number with no mark means an inactive call. Activity calls are given as the source filed them. Calls come from the whole dose curve; as a rule, active = well fitted curve in the direction sought with a large enough effect; inconclusive = small, poorly fitted or top-dose-only effect, or another doubt; inactive = no such curve, though single readings can be large; an effect the other way counts as inactive or inconclusive. Non-standard residues stand in square brackets, D forms with d. Residues, ends and D or L forms follow the SMILES beside them. *: point of attachment. Benzoyl(4-tBu) = CC(C)(C)c1ccc(C(=O)*)cc1; Lys(Et2) = CCN(CC)CCCC[C@H](N)C(=O)O

How the values were obtained:
[1] = BET inhibitor-based combinations targeting novel dependencies in MECOM-rearranged (r) AML: SET-2 cell line (AID 2202231); conditions: SET-2 AML cells viability, CellTiter-Glo luminescence, 48 h; viability: stronger effect = lower value, concentration not given here; note: nearly all actives have a fitted effect of over 35% in size;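 for viability: plate controls were DMSO treated cells for no effect and wells without cells for full effect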
Method in brief: (§1)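 Viability of cells (500 per well) is scored by luminescent CellTiter-Glo at 48 hr post-dosing. Eleven-point titrations are normalized to DMSO and empty controls and reduced to AUC values.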

[2] = BET inhibitor-based combinations targeting novel dependencies in MECOM-rearranged (r) AML: OCI-AML3 cell line (AID 2202232); conditions: Potency: OCI-AML3 viability; note: nearly all actives have a fitted effect of over 35% in size
Method in brief: as §1

[3] = BET inhibitor-based combinations targeting novel dependencies in MECOM-rearranged (r) AML: MV-4-11 cell line (AID 2202233); note: nearly all actives have a fitted effect of over 45% in size
Method in brief: (§2)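 Using pin-tool transfer, drugs were added in 11 doses to cells (500/well), incubated 48 hr, and assessed with CellTiter-Glo. Z-AUC is a mean-centring transformation applied separately to each screened line.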

[4] = BET inhibitor-based combinations targeting novel dependencies in MECOM-rearranged (r) AML: HNT-34 cell line (AID 2202234); note: nearly all actives have a fitted effect of over 35% in size
Method in brief: as §2

[5] = BET inhibitor-based combinations targeting novel dependencies in MECOM-rearranged (r) AML: UCSD-AML1 cell line (AID 2202235); note: nearly all actives have a fitted effect of over 40% in size
Method in brief: as §2

[6] = BET inhibitor-based combinations targeting novel dependencies in MECOM-rearranged (r) AML: AML-191 cell line (AID 2202236; note: nearly all actives have a fitted effect of over 35% in size)
Method in brief: as §1

[7] = BET inhibitor-based combinations targeting novel dependencies in MECOM-rearranged (r) AML: AML-194 cell line (AID 2202237; note: nearly all actives have a fitted effect of over 40% in size)
Method in brief: as §1
Potency is the fitted concentration of half-maximal effect.

Row | Compound | Potency [1] | Potency [2] | Potency [3] | Potency [4] | Potency [5] | Potency [6] | Potency [7] | viability [1]
1 | CC(C)(C)OC(=O)Nc1ccc(-c2cc(C(=O)NCCCCCCC(=O)NO)no2)cc1 | 2950 nM (active) | 2630 nM (active) | 1660 nM (active) | 2350 nM (active) | 3720 nM (active) | 2630 nM (active) | 3320 nM (active) | 
2 | Cc1ccc(C)c(OCCCC(C)(C)C(=O)O)c1 |  | inactive | inactive | inactive | inactive |  | inactive | 116%
3 | O=C1NC(=O)[C@@H](c2c[nH]c3ccccc23)[C@H]1c1cn2c3c(cccc13)CCC2 | 2350 nM (active) | 1180 nM (active) | 1320 nM (active) | 934 nM (active) |  | 934 nM (active) | 934 nM (active) | 
4 | C[C@H]1[C@H](C)CC[C@]2(C(=O)O)CC[C@]3(C)C(=CC[C@@H]4[C@@]5(C)CC[C@H](O)C(C)(C)[C@@H]5CC[C@]43C)[C@H]12 |  | inactive | inactive | inactive |  | inactive | inactive | 102%
5 | CN(C)c1cc(NC(=O)CNC(C)(C)C)c(O)c2c1C[C@H]1C[C@H]3[C@H](N(C)C)C(=O)C(C(N)=O)=C(O)[C@]3(O)C(=O)C1=C2O |  | inactive | inactive | inactive | 4680 nM (active) | inactive | inactive | 74.8%
6 | CC(=NNC(=O)c1cccc(S(=O)(=O)N2CCOCC2)c1)c1cc(Cl)ccc1O | 6610 nM (active) | 5250 nM (active) | 7420 nM (active) | 2630 nM (active) | 5250 nM (active) |  | 4680 nM (active) | 
7 | O=C(CCCCCCC(=O)N/N=C/c1ccc(N(c2ccccc2)c2ccccc2)cc1)NO | 7420 nM (active) | 13200 nM (active) | 4680 nM (active) | 4680 nM (active) | 7420 nM (active) | 6610 nM (active) | 7420 nM (active) | 
8 | COc1ccc([C@@H]2CC(=O)c3c(O)cc(O[C@@H]4O[C@H](CO[C@@H]5O[C@@H](C)[C@H](O)[C@@H](O)[C@H]5O)[C@@H](O)[C@H](O)[C@H]4O)cc3O2)cc1O |  | inactive | inactive | inactive | inactive | inactive | inactive | 119%
9 | CC(C)(C)NC(=O)c1cncn1C1CCN(c2ccc(-c3nnc(C(F)(F)F)o3)cn2)CC1 | 16600 nM (active) | 1050 nM (active) | 5250 nM (active) | 4680 nM (active) |  | 13200 nM (active) |  | 
10 | CNCCCOc1cc(F)c(-c2c(Cl)nc3ncnn3c2N[C@@H](C)C(F)(F)F)c(F)c1 | 148 nM (active) | 83.3 nM (active) | 93.4 nM (active) | 74.2 nM (active) | 118 nM (active) | 93.4 nM (active) | 105 nM (active) | 
11 | CCN(CC)CCCC[C@H](NC(=O)[C@H](CC(C)C)NC(=O)[C@H](C)NC(=O)[C@H](Cc1ccccc1)NC(=O)c1ccc(C(C)(C)C)cc1)C(=O)N[C@@H](CO)C(=O)OC ({Benzoyl(4-tBu)}-FAL[Lys(Et2)]S-OMe) |  | inactive | inactive | inactive | inactive | inactive | inactive | 71.5%
12 | Cc1nc2ccc(CN(C)c3ccc(C(=O)N[C@@H](CCC(=O)O)C(=O)O)s3)cc2c(=O)[nH]1 | 46.8 nM (active) | 46.8 nM (active) | 46.8 nM (active) | inactive | 46.8 nM (active) |  | 332 nM (active) | 
13 | CN1CCC(c2c(O)cc(O)c3c(=O)cc(-c4ccccc4Cl)oc23)C1CO (centres undefined) | 1320 nM (active) | 742 nM (active) | 934 nM (active) | 833 nM (active) |  | 662 nM (active) | 1050 nM (active) | 
14 | CC(C)(CO)n1cc(C(=O)c2cncc(NC(=O)Cc3ccc(Cl)cn3)c2)c2cnc(N)nc21 |  | inactive | 7420 nM (active) | inactive | inactive |  | 83.3 nM (active) | 125%
15 | CCNCCc1ccc(CN(CC)c2cc(OC)ccc2[C@@H]2CCc3cc(O)ccc3C2)cc1 | 9340 nM (active) | 6610 nM (active) | 5900 nM (active) | 8330 nM (active) |  | 7420 nM (active) | 8330 nM (active) | 
16 | C=C[C@H]1CN2CCC1C[C@@H]2C(O)c1ccnc2ccc(OC)cc12 (some centres undefined) |  | inactive | 18600 nM (active) | inactive | inactive |  | inactive | 103%
17 | COc1cc(O)c2c(c1)C1OC1C[C@H](O)[C@H](O)C(=O)C=CC[C@H](C)OC2=O (some centres undefined) | 5900 nM (active) | 742 nM (active) | 132 nM (active) | 934 nM (active) | 1480 nM (active) |  | 1480 nM (active) | 
18 | CNCCn1c(=O)c2cc(OC)c(OC)cc2c2cnc3cc4c(cc3c21)OCO4 | 24.1 nM (active) | 21.5 nM (active) | 15.2 nM (active) | 12.1 nM (active) | 19.1 nM (active) | 24.1 nM (active) | 24.1 nM (active) | 
19 | Clc1ccc(-c2nc3sccn3c2/C=N/OCc2ccc(Cl)c(Cl)c2)cc1 |  | inactive | inactive | inactive | inactive |  | inactive | 112%
20 | O=c1[nH]c(=O)n([C@H]2C[C@H](O)[C@@H](CO)O2)cc1F | 296 nM (active) | 417 nM (active) | 74.2 nM (active) | 5900 nM (active) |  | 263 nM (active) |  | 

Row | Compound | Potency [1] | Potency [2] | Potency [3] | Potency [4] | Potency [5] | Potency [6] | Potency [7] | viability [1]
21 | COc1nnc2ccc(N3CCC(c4ccc(OCCN5CCN(C)C(=O)[C@H]5C)cc4)CC3)nn12 | 148 nM (active) | 41.7 nM (active) | 59 nM (active) | 105 nM (active) |  | 83.3 nM (active) |  | 
22 | Cc1ccc(-n2[nH]c(C)c(N=Nc3cccc(-c4cccc(C(=O)O)c4)c3O)c2=O)cc1C |  | inactive | inactive | inactive | inactive |  | inactive | 109%
23 | N#Cc1cccnc1N1CCN(C(=O)c2cccc(Cc3n[nH]c(=O)c4ccccc34)c2)CC1 | 296 nM (active) | 166 nM (active) | 59 nM (active) | 37.2 nM (active) | 83.3 nM (active) |  | 132 nM (active) | 
24 | CN1CC(=O)N2[C@H](c3ccc4c(c3)OCO4)c3[nH]c4ccccc4c3C[C@@H]2C1=O |  | inactive | inactive | inactive | inactive |  | inactive | 116%
25 | CC[C@@H](Oc1cccc(CN(CCCOc2ccc(OC)cc2)c2nc3ccccc3o2)c1)C(=O)O |  | inactive | inactive | inactive | inactive | inactive | inactive | 110%
26 | Nc1ccn([C@@H]2O[C@H](CO)[C@@H](O)[C@H]2O)c(=O)n1 |  | inactive | 16600 nM (active) | inactive | inactive |  | inactive | 117%
27 | CC[C@@]1(O)C(=O)OCc2c1cc1n(c2=O)Cc2c-1nc1cc(F)c(C)c3c1c2[C@@H](N)CC3 | 3.7 nM (active) | 5.3 nM (active) | 4.2 nM (active) | 3 nM (active) | 4.2 nM (active) | 8.3 nM (active) | 3.7 nM (active) | 
28 | Cc1c(CN2CCC(Nc3ncnc4sc(CC(F)(F)F)cc34)CC2)ccc2c1cc(C#N)n2Cc1cn[nH]c1 | 3320 nM (active) | 13200 nM (active) | 3320 nM (active) | 16600 nM (active) | 16600 nM (active) | 18600 nM (active) | 20900 nM (active) | 
29 | NC(CO)(CO)CCc1ccc(Sc2cccc(OCc3ccccc3)c2)cc1Cl | 18600 nM (active) | 9340 nM (active) | 10500 nM (active) | 18600 nM (active) |  | 10500 nM (active) | 9340 nM (active) | 
30 | COc1ccc(N2C(=O)N(c3c(C)cccc3Cl)Cc3cnc(Nc4ccc(C5CCN(C)CC5)cc4OC)nc32)nc1 | 16600 nM (active) | 16600 nM (active) | 2950 nM (active) | 1660 nM (active) | 13200 nM (active) | 16600 nM (active) | 18600 nM (active) | 
31 | CC(=O)N[C@H]1CSSC[C@@H](C(N)=O)NC(=O)[C@H](C(C)C)NC(=O)[C@H](C)NC(=O)[C@H](Cc2cnc[nH]2)NC1=O |  | inactive | inactive | inactive |  | inactive | inactive | 113%
32 | O=C(O)/C(S)=C/c1ccc(I)cc1 |  | inactive | inactive | inactive | inactive | inactive | inactive | 112%
33 | O=C(NOCCO)c1ccc2cncn2c1Nc1ccc(I)cc1F | 18600 nM (active) | 93.4 nM (active) | 742 nM (active) | 525 nM (active) | 1320 nM (active) |  | 1660 nM (active) | 
34 | COC(=O)Nc1nc2ccc(C(=O)c3ccccc3)cc2[nH]1 | 833 nM (active) | 590 nM (active) | 525 nM (active) | 263 nM (active) | 296 nM (active) |  | 332 nM (active) | 
35 | CC(C)OC(=O)[C@H](C)N[P@](=O)(OC[C@H]1O[C@@H](n2ccc(=O)[nH]c2=O)[C@](C)(F)[C@@H]1O)Oc1ccccc1 |  | inactive | inactive | inactive | inactive | inactive | inactive | 107%
36 | O=C1NC(=O)/C(=C/c2ccc3nccc(-c4ccncc4)c3c2)S1 | 14800 nM (active) | 1050 nM (active) | 833 nM (active) | 1050 nM (active) |  | 934 nM (active) |  | 
37 | COc1cc(=C2C=c3ccccc3=N2)[nH]/c1=C/c1[nH]c(C)cc1C | 4170 nM (active) | 2630 nM (active) | 2350 nM (active) | 3720 nM (active) |  | 2350 nM (active) | 5900 nM (active) | 
38 | CN1C/C=C/CCOc2cccc(c2)-c2ccnc(n2)Nc2cccc(c2)C1 | 118 nM (active) | 468 nM (active) | 417 nM (active) | 417 nM (active) | 148 nM (active) |  | 372 nM (active) | 
39 | C/C=C1\NC(=O)[C@H]2CSSCC/C=C\[C@H](CC(=O)N[C@H](C(C)C)C(=O)N2)OC(=O)[C@H](C(C)C)NC1=O | 29.5 nM (active) | 10.5 nM (active) | 11.8 nM (active) | 8.3 nM (active) | 10.5 nM (active) | 14.8 nM (active) | 23.5 nM (active) | 
